# HCV inh – inhibitors of hepatitis C virus infection; Huh7.5.1 HCVcc-Cre infection, luciferase reporter, 44 h; Potency, µM (titrated, usually from 41.8 µM), for the others: top-dose activity change, negative = inhibition, actives largely listed as inhibitors; hit rate 3.4% among 340,000; further: potency means the concentration at half of the fitted maximal effect; on the % scale 0 is the no-effect control and ±100 the full control effect
#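 Cells seeded at 1,000/well and cultured 4 h, then compounds added followed by HCVcc-Cre virus (~0.5 moi). After 44 h further culture, luciferase substrate was added, plates held 15 min at room temperature, and luminescence read for 15 sec.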
# CHX counter – counter-screen for Shiga toxin inhibitors: cycloheximide protein synthesis inhibition; max response, %; cell reporter, cycloheximide protein synthesis inhibition counterscreen; hit rate 12% among 300,000; in the data active means max response mostly above about 13%, no sharp cut-off; inactive means mostly below about 14%; further: read at 38.3 µM for the half of the compounds with a filed dose; 0% is about no effect
# Pf growth 48h – inhibits P. falciparum growth in the first generation, 48 h | hit rate 5.9% among 310,000 | Potency, µM (doses to about 28.7 µM), for inactives: at the highest dose activity change, negative = inhibition, hits mostly inhibitors | P. falciparum luciferase growth in erythrocytes, 48 h; further: potency means the concentration at half of the fitted maximal effect; on the % scale 0 is the no-effect control and ±100 the full control effect
#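 A one-generation exposure of luciferase-tagged malaria parasites in RPMI 1640/Albumax erythrocyte culture, 37 C and 5% CO2. Inhibition is inferred from decreased luminescence after adding detection reagent.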
# Pf growth 96h – P. falciparum growth inhibition at 96 hours; P. falciparum luciferase reporter growth, 96 h; Potency, µM (highest dose often 28.7 µM), for the others: at the highest dose activity change, negative = inhibition, hits mostly inhibitors; AID 504834; hit rate 6.9% among 320,000; further: potency means the concentration at half of the fitted maximal effect; on the % scale 0 is the no-effect control and ±100 the full control effect
#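 Infected RBCs, 2% Hct / 0.05% parasitemia final; luciferase-reporter P. falciparum; cpd 96 h, 37 C, 5% CO2; luciferase detection reagent; luminescence.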
# AMA1 RON2 block – inhibitors of Plasmodium falciparum AMA1-RON2 interaction; AID 720542; AlphaScreen AMA1-biotinylated RON2 peptide binding; Potency, µM (titrated, usually from 58.2 µM), without a hit: top-dose activity change, negative = inhibition, hits mostly inhibitors; hit rate 0.2% among 360,000;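 further: potency means the concentration at half of the fitted maximal effect; 0% = vehicle wells and -100% = peptide control; nearly all actives have a fitted effect of over 45% in size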
#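 AMA1 (3D7) with his tag at 25 nM final met compounds first, then biotinylated RON2 peptide at 25 nM; detection used donor plus acceptor beads, 10 µg/mL apiece, read by AlphaScreen after 30 min at room temperature.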
# Shiga inhibitor – Shiga toxin inhibition | inhibition, % at 38.7 µM | Vero cells, Shiga toxin protein synthesis inhibition reporter | hit rate 9.2% among 290,000; in the data active means inhibition mostly above about 28%, no sharp cut-off; inactive means mostly below about 43%; further: 0% is about no effect
# * = called active by the depositor; ? = inconclusive; . = not tested or not shown; + = active, no number; [ ] = remark or other dose. Rows were chosen to be rich in hits. Some 21% of all compounds tested hit in one or more screens of this group. Unless noted, the call rests on the fitted dose curve; in most records, active means well fitted curve in the direction sought with a large enough effect; inconclusive means small, poorly fitted or top-dose-only effect, or another doubt; inactive means no such curve, though single readings can be large; an effect the other way counts as inactive or inconclusive.
SMILES,HCV inh,CHX counter,Pf growth 48h,Pf growth 96h,AMA1 RON2 block,Shiga inhibitor
CC(=O)Nc1ccc(C(=O)NC2CCSc3ccccc32)cc1 (centres undefined),2%,14*,11%,10%,-6%,13
Cc1cccc(C)c1NC(=O)CN(C)C(=O)c1ccccc1OCc1ccc(F)cc1,-14%,.,?,-1%,13%,.
Cc1nnc(NC(=O)Nc2cccc(Cl)c2)s1,?,51*,?,-23%,-5%,80*
Cc1ccc(S(=O)(=O)N2CCC(=O)N(C(COCc3cccc(Cl)c3)Cc3ccccc3)CC2)cc1 (centres undefined),?,-1,8.3µM*,10µM*,-17%,9
CCC(C)NC(=O)CCNS(=O)(=O)c1ccc(Br)cc1 (centres undefined),-27%,-2,-9%,7.4µM*,1%,14
CCOC(=O)c1sc2nc3n(c(=O)c2c1C)CCCCC3,-14%,47*,67%,-1%,4%,103*
Cc1ccc(CSCC(=O)N(C)CC(=O)Nc2ccccc2C(F)(F)F)cc1,-1%,.,-9%,-14%,3%,.
COCCn1c(SCC(=O)NC(=O)NC2CCCC2)nc2ccccc2c1=O,-28%,.,?,?,0%,.
O=C1CS/C(=N/N=C/c2ccccc2)N1Cc1ccco1,?,25*,19%,42%,-4%,45*
CCc1c(C)nc2ncnn2c1N1CCC(C(=O)Nc2ccccc2)CC1,?,-6,?,-20%,-3%,17
O=C1NC(=S)S/C1=C\C=C\c1ccc([N+](=O)[O-])o1,?,80*,0.29µM*,0.29µM*,-21%,92*
CCc1ccc(CN(C)C(=O)c2cc(COc3cccc4cnccc34)on2)cc1,7.9µM*,-1,?,31%,-6%,1
CC(=O)Nc1ccc(N(C(=O)c2ccco2)C(C(=O)NC2CCCC2)c2cccs2)cc1 (centres undefined),10%,-1,?,?,15%,14
CC(C)C1C(=O)N(Cc2cn(CC3CCCCC3)nn2)CCS(=O)(=O)N1Cc1ccc(-c2cccc(CO)c2)cc1 (centres undefined),.,.,.,.,-2%,.
CC(=O)CC(=O)Nc1ccc(Cl)cn1,17%,-4,35%,?,8%,-9
O=C(NCc1cc2ccccc2[nH]1)C1CCC(=O)N(CCCN2CCCC2=O)C1 (centres undefined),11%,12,2%,10µM*,25%,-5
CCn1c(=NC(=O)c2ccc(S(=O)(=O)N(C)C)cc2)sc2cccc(OC)c21,?,13,8.3µM*,?,-13%,10
Clc1ccc2c(c1)C1OCCC1C(c1ccco1)N2 (centres undefined),?,26*,93%,-1%[5.75 µM],15%,66*
CCOCCn1c(CN(Cc2ccccc2)Cc2ccccc2)nc2c1c(=O)n(C)c(=O)n2C,?,-9,.,1.3µM*,-9%,-5
COc1ccc(-n2c(SCC(=O)Nc3nccs3)nc3sc4c(c3c2=O)CCN(C)C4)cc1,-4%,-4,?,?,-6%,10
O=C(O)c1cccc2c1C(=O)c1ccccc1-2,21%,-2,-1%,5%,0%,6
Cc1cccc(N=Nc2cnc(N)s2)c1,-27%,47*,184%,96%,-18%,49*
CO/N=C(/C(=O)N[C@@H]1C(=O)N2C(C(=O)O)=C(COC(N)=O)CS[C@H]12)c1ccco1,.,.,15µM*,17µM*,.,.
O=C(Cc1cccs1)N/N=C/C=C/c1ccccc1,10%,25*,96%,0%,8%,59*
CSc1ccccc1NC(=O)c1cc(C)on1,.,45,.,67%,-3%,99
O=C(Nc1ccc2c(c1)CCC2)c1ccc(Br)o1,-23%,44*,107%,.,-4%,76*
CCOC(=O)CCCCC(=O)c1[nH]c(=O)[nH]c1CSCCO,28%,-2,?,.,7.5µM*,-7
Cc1cc(NC(=O)Nc2ccc(F)c(Cl)c2)no1,?,28*,?,.,5%,29*

# Bioassay records deposited in PubChem by National Center for Advancing Translational Sciences (NCATS).
